Only some compounds are listed: those with a hit (about 6.7% of all), similar ones and a draw of the others.
BoNT-A LC inh2: BoNT/A light chain protease inhibitors, primary screen, biochemical, flow cytometry, MLPCN library | 360,000 tested, 0.17% active | multiplex microsphere protease substrate cleavage | Botulinum neurotoxin type A light chain protease (Clostridium botulinum A str. ATCC 3502) | inhibition, % at 10 µM; in the data active = inhibition above about 30%; inconclusive = no clear call, values can overlap the other calls; note: plate controls were buffer without enzyme for full effect and enzyme alone for no effect
BoNT-F LC inh: BoNT/F light chain protease inhibitors, primary screen, biochemical, flow cytometry, MLPCN library. Botulinum neurotoxin type F light chain protease (Clostridium botulinum). Multiplex microsphere protease cleavage assay. inhibition, % at 10 µM. 360,000 tested, 0.22% active; in the data active = inhibition above about 35%, passing the limit was not always enough; inconclusive = no clear call, values can overlap the other calls; note: plate controls were buffer without enzyme for full effect and enzyme alone for no effect
Mtb FBA inh: Mtb FBA enzyme inhibitors, primary screen, biochemical, fluorescence, strain H37Rv; 360,000 tested, 2.3% active; inhibition, % at 1 µM; purified M. tuberculosis FBA, fluorescence read-out; Fructose-bisphosphate aldolase (Mycobacterium tuberculosis (strain ATCC 25618 / H37Rv)), …;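 note: 0% = vehicle and 100% = reference inhibitor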
Target sequence (P9WQA3 whole entry, looked up): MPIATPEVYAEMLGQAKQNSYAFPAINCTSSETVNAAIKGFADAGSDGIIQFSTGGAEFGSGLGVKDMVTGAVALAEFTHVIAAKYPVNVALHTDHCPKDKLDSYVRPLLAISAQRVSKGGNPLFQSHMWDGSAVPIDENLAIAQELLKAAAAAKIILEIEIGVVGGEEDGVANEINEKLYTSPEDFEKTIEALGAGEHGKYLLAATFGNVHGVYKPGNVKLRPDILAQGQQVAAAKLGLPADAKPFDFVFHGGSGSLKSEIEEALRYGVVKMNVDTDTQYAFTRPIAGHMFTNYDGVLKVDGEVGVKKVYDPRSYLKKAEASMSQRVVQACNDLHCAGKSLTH
GDH-TPI counter-1: GDH-TPI coupling enzyme inhibitors, primary screen, artefact control for M. tuberculosis FBA inhibitor project, biochemical, absorbance, full deck | GDH-TPI coupled enzyme counterscreen, NADH absorbance | inhibition, % at 4.8 µM | 360,000 tested, 1.2% active | AID 588335, 2011; in the data active = inhibition above about 30%;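 note: 0% = DMSO wells and 100% = wells lacking the enzyme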
Anthrax LF inh2: Bacillus anthracis LF protease inhibitors, primary screen, biochemical, multiplex microsphere, MLPCN library | 360,000 tested, 0.12% active | inhibition, % at 10 µM | Lethal factor (Bacillus anthracis), P15917 | multiplex microsphere protease cleavage assay; in the data active = inhibition above about 30%; inconclusive = no clear call, values can overlap the other calls; note: plate controls were buffer without enzyme for full effect and enzyme alone for no effect
Bead autofluor: counter-screen for toxin protease inhibitors: compound fluorescence | AID 624483 | fluorescence intensity (concentration not given with the values) | compound autofluorescence counterscreen, microsphere flow cytometry; stronger effect = higher value | 360,000 tested, 3.1% active; in the data active = fluorescence intensity above about 16000; inconclusive = no clear call, values can overlap the other calls
Mtb FBA inh conf: M. tuberculosis aldolase blockers, biochemical, fluorescence, strain H37Rv, confirmation. purified M. tuberculosis FBA, fluorescence read-out. AID 651616, 2012. shares compounds with Mtb FBA inh. 5,600 tested, 78% active. inhibition, % at 1 µM;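 note: 0% = vehicle wells and 100% = reference inhibitor wells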
GDH-TPI counter-2: GDH-TPI coupling enzyme inhibitors, artefact control for M. tuberculosis FBA inhibitor project, biochemical, fluorescence, high throughput; 5,600 tested, 81% active; shares compounds with Mtb FBA inh; GDH-TPI coupled enzyme counterscreen; inhibition, % at 1 µM; in the data active = inhibition above about 10%
* marks the source's active call; other numbers are inactive results; ? = inconclusive; nt = no result given; + = active, no number. Cut-off read from the data, not from the text of the source, unless noted: active = inhibition above about 27%; inactive = the rest.

SMILES	BoNT-A LC inh2	BoNT-F LC inh	Mtb FBA inh	GDH-TPI counter-1	Anthrax LF inh2	Bead autofluor	Mtb FBA inh conf	GDH-TPI counter-2
COc1ccc(-c2ccc3ccccc3n2)cc1	-1	0	83*	26	-5	3415	180*	139*
C=CCn1c(SCC(=O)Nc2nncs2)nnc1-c1ccco1	1	7	75*	-1	-2	5038	+	+
CC(C)OCCOc1ccc2oc(-c3ccco3)cc(=O)c2c1	-2	-18	77*	22	-6	3157	-3	-4
Nn1c(=O)[nH]c2c([nH]c3ccccc32)c1=O	-1	2	27*	-12	-1	5155	107*	86*
Cc1ccccc1-c1cc(C(=O)NCc2cccc(Br)c2)n(CC2CC(c3cccnc3)=NO2)n1 (stereo unspecified)	0	-3	-1	-9	-3	4277	nt	nt
NS(=O)(=O)c1ccc(CCNC(=O)c2ccc3c(c2)N(Cc2ccccc2)CCS3)cc1	1	6	68*	10	2	5455	2	-4
CCN(CC)C(=O)[C@H]1C[C@H](CC(=O)NCCCOC)C(=O)N2CCc3c([nH]c4cc(-c5ccco5)ccc34)[C@]12C	0	0	43*	7	-2	3994	59*	31*
COc1cc(CN(C)CCc2ccccc2)ccc1OCc1ccccc1	5	24	0	6	0	8500	nt	nt
Cc1ccc(OCC(=O)NCCC2=CCCCC2)cc1	0	-2	5	-9	0	2476	nt	nt
CC(=O)N1CCC2(CC1)CC(=O)c1cc(OCC(=O)N3CCC4(CC3)OCCO4)ccc1O2	0	-2	58*	9	0	4142	27*	25*
COc1ccc2oc(=O)c(-c3nc(C)cs3)cc2c1	?	12	35*	13	7	20394*	111*	78*
O=C1SCCC1NC(=O)C(c1ccccc1)c1ccccc1 (stereo unspecified)	0	-3	-1	1	-1	5400	nt	nt
O=C(COc1ccc(Cl)cc1Cl)N1CCN(c2ccccn2)CC1	0	-4	9	5	2	3739	nt	nt
O=C(NCc1ccccn1)C1CCCN(Cc2cnn(-c3ccccc3)c2-n2cccc2)C1 (stereo unspecified)	0	1	0	-13	-1	4117	nt	nt
CC1CC(C)CN(C(=O)c2cc(-c3ccccn3)nc3ccccc23)C1 (stereo unspecified)	0	4	2	10	3	4463	nt	nt
COC(=O)c1ccc(C(=O)OC)c(NC(=O)CN2CCCCC2)c1	0	-3	3	8	0	2051	nt	nt
CN1CCN(Cc2nc3ccccc3c(=O)n2Cc2nc(-c3ccc([N+](=O)[O-])cc3)cs2)CC1	7	-1	4	10	0	2345	nt	nt
CC1=C(C#N)C(NC(=O)c2ccc(Cl)cc2)(C(F)(F)F)C(=O)N1 (stereo unspecified)	-1	-4	5	5	0	2092	nt	nt
Cc1ccc2c(c1)C(N1CCCC1=O)CC(c1ccco1)N2 (stereo unspecified)	1	3	31*	21	2	3781	6	-2
O=S(=O)(NCc1ccc(F)cc1)c1ccc(-c2cnc(C3CC3)o2)cc1	8	10	29*	15	6	5167	19	16*
COc1ccc(NC2CCCN(C(=O)CCn3cccn3)C2)cc1 (stereo unspecified)	-2	7	2	2	2	6077	nt	nt
Cc1cc(OCC(=O)N2CCOCC2)cc2oc(=O)c3ccccc3c12	0	0	54*	13	2	2184	70*	45*
CCOC(=O)COc1c(OC)cc(Cl)cc1C1Nc2ccccc2C(=O)N1c1ccccc1 (stereo unspecified)	-1	-2	39*	6	-2	4374	144*	118*

Compound activity deposited in PubChem by several laboratories.
